Results published in the supplement of paper PMC6555819.

System: PPARg:RXRa 270nM:90nM, anti-RXR (NR concentration 270 nM, RXRa partner concentration 90 nM)
Experiment: PBM binding z-score (relative to random genomic background probes); higher = stronger binding; sequences stand for … in GC…GCGATTGACAGCGTAGAATGAAGG
Procedure, shortened: (§1)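 Probes were double-stranded and carried 34-nt variable regions with direct-repeat seeds, single-nucleotide variants, half-site ablations and random human genomic background sequences, printed on custom Agilent 4×180K protein-binding microarrays. Arrays were incubated 1 h with ligand-free nuclear receptor dimers in PBS pH 7.4, 2% milk, 0.02% Triton X-100, 1 mM DTT, 0.2 mg/mL BSA and 0.4 mg/ml salmon testes DNA. Antibodies against each partner (one per run) detected binding, and scanned fluorescence was regression-normalized. Binding z-scores use the random background probes as reference.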

Sequence	PBM binding z-score
CTATGTAGGGTAAGGGGGTCATTCAGTTTGAAAG	7.52
TCGAGAAGGTTACGGGGGCATTCAGGGATGAAGA	5.94
TCGAGTAGGTTACGGGGGTATTCAGGGATGAAGA	4.53
CCGAGTAGGTTACGAGGGGGCATTTAGTGCGAAT	3.44
TCGAGTAGGTTACAGGGGCATTCAGGGATGAAGA	2.87
CCGAGTAGGTTACGACGGGGCATTCAGTGCGAAT	1.17
CCGAGTAGGTTACGAGGGGGCATGCAGTGCGAAT	3.3
CTATGCAGGTTAAGGGGGTCATTCAGTTTGAAAG	6.3
TCGAGTAGGGTACGGGGGCATTCAGGGATGAAGA	4.09
CCGAGTAGGTTACGAGCGGGCATTCAGTGCGAAT	0.819
CCGAGTAGGTTACGAGGGGGCCTTCAGTGCGAAT	2.53
TCGAGTAGGTTAGGGGGGCATTCAGGGATGAAGA	4.97
CTATGTAGGTTAAGGGGTTCATTCAGTTTGAAAG	6.53
CTATGTAGGTTAAGGGGGTCAATCAGTTTGAAAG	7.41
CCGAGTAGGTTACGAGGGGGCATTCACTGCGAAT	3.18
TCGAGTAGGTTACGGGGGCATTCCGGGATGAAGA	5.67
CTATGTAGTTTAAGGGGGTCATTCAGTTTGAAAG	5.19
CCGAGTAGGTTACGAGGGGGCAATCAGTGCGAAT	3.24
CTAGGTAGGTTAAGGGGGTCATTCAGTTTGAAAG	6.57
CTATGTATGTTAAGGGGGTCATTCAGTTTGAAAG	6.26

Sequence	PBM binding z-score
CCGAGTAGATTACGAGGGGGCATTCAGTGCGAAT	0.849
CCGAGTAGGTTACGAGGGGGCACTCAGTGCGAAT	3.18
CCGAGTAGGTTGCGAGGGGGCATTCAGTGCGAAT	1.85
TCGAGTTGGTTACGGGGGCATTCAGGGATGAAGA	2.84
CTACGTAGGTTAAGGGGGTCATTCAGTTTGAAAG	5.7
CTTTGTAGGTTAAGGGGGTCATTCAGTTTGAAAG	7.59
CTATGTAGGTTAAGGGGGTCATTAAGTTTGAAAG	7.7
TCGAGTAGGTTACGGTGGCATTCAGGGATGAAGA	2.29
CTATGTAGGTTAAGGGGCTCATTCAGTTTGAAAG	6.59
TCGAATAGGTTACGGGGGCATTCAGGGATGAAGA	5.84
CTATGTAGGTTAAGGGGATCATTCAGTTTGAAAG	5.5
CCGAGTAGGTTATGAGGGGGCATTCAGTGCGAAT	3.12
CAGAGTAGGTTACGAGGGGGCATTCAGTGCGAAT	4.37
CCGAGTAGGTTACGAGGCGGCATTCAGTGCGAAT	1.28
CTATGTAGGTTAAGTGGGTCATTCAGTTTGAAAG	5.61
TCGAGTAAGTTACGGGGGCATTCAGGGATGAAGA	1.98
TCGAGTAGGTTACGGGGGCATTAAGGGATGAAGA	5.7
CTATGTAGGTTAAGGGGGTCATCCAGTTTGAAAG	7.67
TCGAGTAGTTTACGGGGGCATTCAGGGATGAAGA	2.83

System: PPARg:RXRa 30nM:10nM, anti-RXR (NR concentration 30 nM, RXRa partner concentration 10 nM)
Experiment: as above
Procedure, shortened: as §1

Sequence	PBM binding z-score
CTATGTAGGGTAAGGGGGTCATTCAGTTTGAAAG	5
TCGAGAAGGTTACGGGGGCATTCAGGGATGAAGA	4.28
TCGAGTAGGTTACGGGGGTATTCAGGGATGAAGA	2.64
CCGAGTAGGTTACGAGGGGGCATTTAGTGCGAAT	1.22
TCGAGTAGGTTACAGGGGCATTCAGGGATGAAGA	1.73
CCGAGTAGGTTACGACGGGGCATTCAGTGCGAAT	-0.329
CCGAGTAGGTTACGAGGGGGCATGCAGTGCGAAT	0.783
CTATGCAGGTTAAGGGGGTCATTCAGTTTGAAAG	3.13
TCGAGTAGGGTACGGGGGCATTCAGGGATGAAGA	3.19
CCGAGTAGGTTACGAGCGGGCATTCAGTGCGAAT	-0.546
CCGAGTAGGTTACGAGGGGGCCTTCAGTGCGAAT	0.553
TCGAGTAGGTTAGGGGGGCATTCAGGGATGAAGA	3.63
CTATGTAGGTTAAGGGGTTCATTCAGTTTGAAAG	4.01
CTATGTAGGTTAAGGGGGTCAATCAGTTTGAAAG	5.18
CCGAGTAGGTTACGAGGGGGCATTCACTGCGAAT	1.02
TCGAGTAGGTTACGGGGGCATTCCGGGATGAAGA	2.85
CTATGTAGTTTAAGGGGGTCATTCAGTTTGAAAG	2.68
CCGAGTAGGTTACGAGGGGGCAATCAGTGCGAAT	0.613
CTAGGTAGGTTAAGGGGGTCATTCAGTTTGAAAG	3.72
CTATGTATGTTAAGGGGGTCATTCAGTTTGAAAG	3.94

Sequence	PBM binding z-score
CCGAGTAGATTACGAGGGGGCATTCAGTGCGAAT	0.0804
CCGAGTAGGTTACGAGGGGGCACTCAGTGCGAAT	1.09
CCGAGTAGGTTGCGAGGGGGCATTCAGTGCGAAT	0.127
TCGAGTTGGTTACGGGGGCATTCAGGGATGAAGA	2.24
CTACGTAGGTTAAGGGGGTCATTCAGTTTGAAAG	2.76
CTTTGTAGGTTAAGGGGGTCATTCAGTTTGAAAG	5.64
CTATGTAGGTTAAGGGGGTCATTAAGTTTGAAAG	5.93
TCGAGTAGGTTACGGTGGCATTCAGGGATGAAGA	1.44
CTATGTAGGTTAAGGGGCTCATTCAGTTTGAAAG	4.66
TCGAATAGGTTACGGGGGCATTCAGGGATGAAGA	4.46
CTATGTAGGTTAAGGGGATCATTCAGTTTGAAAG	3.3
CCGAGTAGGTTATGAGGGGGCATTCAGTGCGAAT	1.53
CAGAGTAGGTTACGAGGGGGCATTCAGTGCGAAT	2.05
CCGAGTAGGTTACGAGGCGGCATTCAGTGCGAAT	-0.404
CTATGTAGGTTAAGTGGGTCATTCAGTTTGAAAG	2.89
TCGAGTAAGTTACGGGGGCATTCAGGGATGAAGA	1.45
TCGAGTAGGTTACGGGGGCATTAAGGGATGAAGA	3.23
CTATGTAGGTTAAGGGGGTCATCCAGTTTGAAAG	6.02
TCGAGTAGTTTACGGGGGCATTCAGGGATGAAGA	2.71
